A short description of test [1]: qHTS assay to identify small molecule antagonists of the vitamin D receptor (VDR) signaling pathway - cell viability counter screen (AID 743225). Further: nearly all actives have a fitted effect of over 50% in size. Further: potency means the concentration at half of the fitted maximal effect. The procedure, abridged:
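Luminescent cell viability (CellTiter-Glo) in VDR-bla HEK 293T cells after 16 h compound exposure at 37C in the presence of 3 nM final 1-alpha,25-dihydroxy vitamin D3.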

A short description of test [2]: qHTS assay to identify small molecule antagonists of the retinoid-related orphan receptor gamma (ROR-gamma) signaling pathway - cell viability counter screen (AID 1159520). Further: nearly all actives have a fitted effect of over 50% in size. Further: potency means the concentration at half of the fitted maximal effect. Summed up: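 Cytotoxicity was read from cellular ATP (CellTiter-Glo luminescence) after 16 hr at 37 C with 1 uM doxycycline induction. The inducer was added 2 hr after compound transfer to Tet-on ROR gamma CHO cells.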
A general note: In qHTS, concentration-response curves come from the screen itself.

Test [3] concerns the target Nuclear receptor ROR-gamma (Homo sapiens) (UniProt P51449). As to the kind of experiment: qHTS assay to identify small molecule antagonists of the retinoid-related orphan receptor gamma (ROR-gamma) signaling pathway (AID 1159521; further: nearly all actives have a fitted effect of over 50% in size; further: potency means the concentration at half of the fitted maximal effect). The procedure, abridged:
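CHO cells expressing RORγ under a TET-on promoter, luciferase under RORE control. Dox 1 uM final, 16 h; compounds added 2 h prior. Luminescence decrease measured.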

Test [4] can be described thus: qHTS assay to identify small molecule agonists of the RXR signaling pathway - cell viability counter screen (AID 1159529). Further: nearly all actives have a fitted effect of over 50% in size. Further: potency means the concentration at half of the fitted maximal effect. The procedure, abridged: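 Same-well viability check after the LiveBLAzer FRET read: CellTiter-Glo added, luminescence measured after 30 min at room temperature. Reporter HEK 293T cells had been treated with compounds for 16 hr following a 5 hr preincubation.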

The nature of test [5]: qHTS assay to identify small molecule agonists of the AP-1 signaling pathway - cell viability counter screen (AID 1159525; calls by dose curve; further: nearly all actives have a fitted effect of over 55% in size; further: potency means the concentration at half of the fitted maximal effect). Summed up:
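Intracellular ATP by Cell Titer Glo luminescence (30 min, RT) in the same ME-180 AP-1-bla wells after the 5 h compound exposure at 37 °C. Normalised to tetra n-octyl ammonium bromide and DMSO controls.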

Test [6] is described as follows: qHTS assay to identify small molecule agonists of the AP-1 signaling pathway (AID 1159526; calls by dose curve; further: potency means the concentration at half of the fitted maximal effect).
Test [7] deals with Retinoic acid receptor RXR-alpha (Homo sapiens) (UniProt P19793). Nature of the test: qHTS assay to identify small molecule agonists of the RXR signaling pathway (AID 1159527; calls by dose curve; further: nearly all actives have a fitted effect of over 35% in size). Summed up: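 Beta-lactamase reporter assay, agonist format. Engineered HEK 293T line, charcoal-stripped FBS at 2%, overnight (16 hr) exposure, fluorescence at 460 and 530 nm after 405 nm excitation.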

Values joined by “and” are separate entries in the source; they are usually repeats but may differ in a detail not shown here. Equal entries are not always repeated. Records with an inconclusive call do not appear. Active and inactive are the calls of the source. Unless noted, the call rests on the fitted dose curve; in most records, active means well fitted curve in the direction sought with a large enough effect in the repeat runs; inconclusive means weak or mixed curves; inactive means no such curve, though single readings can be large; an effect the other way counts as inactive or inconclusive.

We go through 29 molecules from PubChem BioAssay (Tox21).

Sequence of Retinoic acid receptor RXR-alpha (Homo sapiens) (P19793 whole entry, looked up): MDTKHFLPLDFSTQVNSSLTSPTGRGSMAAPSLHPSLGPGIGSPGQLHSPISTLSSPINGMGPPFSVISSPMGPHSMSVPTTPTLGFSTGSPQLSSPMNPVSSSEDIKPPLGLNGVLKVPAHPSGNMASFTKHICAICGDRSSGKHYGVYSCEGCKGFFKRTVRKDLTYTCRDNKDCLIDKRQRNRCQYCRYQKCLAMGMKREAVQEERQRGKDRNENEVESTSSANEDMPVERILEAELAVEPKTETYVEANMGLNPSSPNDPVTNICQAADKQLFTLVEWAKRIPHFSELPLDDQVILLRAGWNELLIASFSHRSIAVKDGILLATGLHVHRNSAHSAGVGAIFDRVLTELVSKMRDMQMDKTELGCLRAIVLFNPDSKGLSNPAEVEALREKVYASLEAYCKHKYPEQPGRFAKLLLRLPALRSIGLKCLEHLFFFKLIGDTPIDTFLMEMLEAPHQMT

With `Fc1ccc(Oc2ccnc3cc(Cl)cc(Cl)c23)cc1`, the Potency entry in test [1], in test [2] and in test [3] was “inactive” each time.

As to `OC(c1ccc(Cl)cc1)(c1ccc(Cl)cc1)C(Cl)(Cl)Cl`, the Potency result in test [1] and in test [4] was “inactive” each time. The Potency in test [2] is 61.1 µM (active).

As to `CC(C)C(=O)Cl`, the Potency result in test [2], in test [5], in test [6] and in test [4] was “inactive” in each case. Also, the molecule was classed as inactive in test [7].

Consider `C[C@@H]1O[C@@H](O[C@@H]2C=C3CC[C@@H]4[C@H](CC[C@]5(C)[C@@H](c6ccc(=O)oc6)CC[C@]45O)[C@@]3(C)CC2)[C@H](O)[C@H](O)[C@H]1O`, for which the figures for the Potency in test [1], in test [2] and in test [3] were 0.0134 µM (active), 21.1 µM (active) and 15 µM (active), respectively. Further, the Potency entry in test [6] was “inactive”.

On to `ClC1=C(Cl)[C@]2(Cl)[C@@H]3[C@@H](Cl)[C@H](Cl)C[C@@H]3[C@@]1(Cl)C2(Cl)Cl`, for which the Potency result in test [2], in test [3], in test [6] and in test [4] was “inactive” throughout. In addition, in test [7], the outcome was inactive.

In the case of `O=CC(Br)(Br)Br`, the Potency in test [1] was 48.8 µM (active); in test [2], 7.67 µM (active); in test [6] it was 7.74 µM (active). In addition, the Potency entry in test [3] is “inactive”.

With `Clc1ccc(-c2ccccc2)cc1`, the Potency entry in test [2], in test [3], in test [6] and in test [4] was “inactive” throughout. Besides, in test [7], the molecule was classed as inactive.

In the case of `Clc1ccc(CSC(Cn2ccnc2)c2ccc(Cl)cc2Cl)cc1` (stereo not drawn), in test [2], the Potency result is “inactive”. Moreover, the Potency in test [3] is 29.8 µM (active); in test [4] it was 26.8 µM (active).

As for `CC(C)(COCC1CO1)COCC1CO1` (stereo not drawn), the Potency result in test [2], in test [5], in test [6] and in test [4] was “inactive” throughout. Besides, the outcome in test [7] was inactive.

As to `CC(=[OH+])/C=C(/C)[O-].CC(=[OH+])/C=C(\C)[O-].CC(=[OH+])/C=C(\C)[O-].[Fe]`, the Potency result in test [2], in test [3], in test [6] and in test [4] was “inactive” throughout. Moreover, the result in test [7] was inactive.

With `N#Cc1ccc(O)cc1`, the Potency result in test [2], in test [3] and in test [6] was “inactive” in each case. Besides, the molecule was classed as inactive in test [7].

As to `C[CH2][Hg][N]1C(=O)C2C(C1=O)C1(Cl)C(Cl)=C(Cl)C2(Cl)C1(Cl)Cl` (stereo not drawn), the results for the Potency in test [2], in test [3] and in test [4] were 3.66 µM (active), 2.31 µM (active) and 4.14 µM (active), respectively.

In the case of `CCOC(=O)c1ccccc1S(=O)(=O)NC(=O)Nc1nc(Cl)cc(OC)n1`, the Potency entry in test [2], in test [3], in test [6] and in test [4] was “inactive” throughout. Besides, the outcome in test [7] was inactive.

With `CC(C)CBr`, the Potency result in test [2], in test [3], in test [6] and in test [4] was “inactive” each time. Also, in test [7], the molecule was called inactive.

Turning to `Nc1ccc(Cl)cc1C(=O)c1ccccc1`, the Potency result in test [2], in test [3] and in test [4] was “inactive” throughout. In test [7], the call was inactive.

For `CC(C)(C)C(O)C(Oc1ccc(-c2ccccc2)cc1)n1cncn1` (stereo not drawn), the Potency result in test [2] is “inactive”. The Potency in test [3] was 27.3 µM (active); in test [4], 54.9 µM (active).

For the molecule `ClC1=C(Cl)[C@]2(Cl)[C@@H]3[C@@H](Cl)[C@@H](Cl)C[C@@H]3[C@@]1(Cl)C2(Cl)Cl`, the Potency result in test [2], in test [3], in test [6] and in test [4] was “inactive” each time. In addition, the molecule was called inactive in test [7].

In the case of `Cc1cccc(OP(=O)(Oc2cccc(C)c2)Oc2cccc(C)c2)c1`, the Potency entry in test [2], in test [6] and in test [4] was “inactive” throughout. Also, the molecule was classed as inactive in test [7].

Turning to `CCCCOP(=O)(CCCC)OCCCC`, the Potency result in test [2], in test [5], in test [6] and in test [4] was “inactive” throughout. Also, the outcome in test [7] was inactive.

On to `NC(=O)c1ccc(N)nc1`, for which the Potency in test [2] is 1.22 µM (active); in test [3] it was 0.611 µM (active); in test [4], 13.8 µM (active). Further, in test [6], the Potency result is “inactive”.

With `C=CC(=O)N(C)C`, the Potency result in test [2], in test [3], in test [6] and in test [4] was “inactive” in each case. For the same molecule, in test [7], the molecule was classed as inactive.

Consider `Clc1ccc(C(c2ccccc2Cl)C(Cl)(Cl)Cl)cc1` (stereo not drawn), for which the Potency was 40.2 µM (active) in test [3]; 36.1 µM (active) in test [5]; 49.3 µM (active) and 25.6 µM (active) in test [4].

For `N#CCCO`, the Potency entry in test [2], in test [3], in test [6] and in test [4] was “inactive” each time. Further, in test [7], the molecule was classed as inactive.

On to `OC(Cc1ccccc1Cl)(Cn1cncn1)C1(Cl)CC1` (stereo not drawn), for which the Potency entry in test [2], in test [5], in test [6] and in test [4] was “inactive” throughout. The result in test [7] was inactive.

Turning to `Oc1ccc(I)cc1`, the Potency entry in test [2], in test [3], in test [6] and in test [4] was “inactive” each time. Also, the call in test [7] was inactive.

For the molecule `CCCCCCCCCCBr`, the Potency result in test [2], in test [3] and in test [4] was “inactive” throughout. For the same molecule, the molecule was called inactive in test [7].

For the molecule `CCOP(=S)(OCC)SCS(=O)(=O)CC`, the Potency entry in test [2], in test [5], in test [6] and in test [4] was “inactive” throughout. In test [7], the outcome was inactive.

Consider `C[C@]12CC[C@H](O)C[C@H]1CC[C@@H]1[C@@H]2C[C@@H](O)[C@]2(C)[C@@H](C3=CC(=O)OC3)CC[C@]12O`, for which the Potency entry in test [2], in test [3] and in test [6] was “inactive” each time.

Regarding `O=C(Nc1ccc2[nH]ccc2c1)c1cc2cc(F)ccc2n1Cc1cccc(F)c1`, the Potency in test [1] is 43.6 µM (active); in test [2], 48.6 µM (active); in test [3], 43.3 µM (active); in test [5] it was 27.5 µM (active).
